# Most compounds without a hit are left out; they make up all but 11% or so of the library.
# HEK cytotox: Cytotoxic Profiling in HEK 293 Cell Line of Diverse Libraries Using Quantitative High-Throughput Screening; HEK 293 viability, ATP luminescence (CellTiter-Glo), 48-72 h; Potency, µM (doses to about 115 µM), inactives show top-dose activity change, negative = cytotoxicity, hits mostly inhibitors; 94,000 compounds, 6.6% hits; also: nearly all actives have a fitted effect of over 60% in size
#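 Cytotoxicity was scored by loss of ATP-coupled luminescence (CellTiter-Glo) in HEK 293 cells. Compound treatment ran 48 or 72 hr at 37 degree Celsius, 5% CO2, 95% humidity.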
# 3T3 cytotox: Cytotoxic Profiling in NIH 3T3 Cell Line of Diverse Libraries Using Quantitative High-Throughput Screening; NIH 3T3 viability, CellTiter-Glo ATP luminescence, 48-72 h; Potency, µM (titrated, usually from 96.7 µM), for the others: at the top dose activity change, negative = cytotoxicity, usual class: inhibitors; 94,000 compounds, 4.3% hits; also: nearly all actives have a fitted effect of over 55% in size
#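 First NIH 3T3 cells are plated at 400 cells/well; next compound is pinned in; then plates incubate 48 or 72 hr at 37 °C; finally CellTiter-Glo is added and luminescence read after 10 min.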
# hNpr1 antagonist: Natriuretic polypeptide receptor (hNpr1) antagonism - Primary qHTS; AID 1347048, 2019; Atrial natriuretic peptide receptor 1 (Homo sapiens), P16066; 76,000 compounds, 1.6% hits; HEK293 hNpr1 GloSensor cGMP, ANP-stimulated luminescence; Potency, µM (doses to about 46.3 µM), without a hit: top-dose activity change, negative = inhibition, actives largely listed as inhibitors; calls by dose curve; also: nearly all actives have a fitted effect of over 60% in size
#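 HEK293 cells stably expressing human Npr1 and cGMP GloSensor pGS-40F, loaded 2 h with 2% GloSensor reagent, given compound 30 min at room temperature. Luminescence read before and 20 min after 0.1 nM hNppA.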
# Luciferase inh: Firefly luciferase inhibition profiling of diverse chemical library using quantitative high-throughput screening. 76,000 compounds, 2.5% hits. purified P. pyralis luciferase, luminescence, biochemical. Luciferin 4-monooxygenase (Photinus pyralis), P08659. Potency, µM (top dose mostly 115 µM), hits mostly inhibitors; also: nearly all actives have a fitted effect of over 65% in size
# Target sequence (P08659 whole entry, looked up): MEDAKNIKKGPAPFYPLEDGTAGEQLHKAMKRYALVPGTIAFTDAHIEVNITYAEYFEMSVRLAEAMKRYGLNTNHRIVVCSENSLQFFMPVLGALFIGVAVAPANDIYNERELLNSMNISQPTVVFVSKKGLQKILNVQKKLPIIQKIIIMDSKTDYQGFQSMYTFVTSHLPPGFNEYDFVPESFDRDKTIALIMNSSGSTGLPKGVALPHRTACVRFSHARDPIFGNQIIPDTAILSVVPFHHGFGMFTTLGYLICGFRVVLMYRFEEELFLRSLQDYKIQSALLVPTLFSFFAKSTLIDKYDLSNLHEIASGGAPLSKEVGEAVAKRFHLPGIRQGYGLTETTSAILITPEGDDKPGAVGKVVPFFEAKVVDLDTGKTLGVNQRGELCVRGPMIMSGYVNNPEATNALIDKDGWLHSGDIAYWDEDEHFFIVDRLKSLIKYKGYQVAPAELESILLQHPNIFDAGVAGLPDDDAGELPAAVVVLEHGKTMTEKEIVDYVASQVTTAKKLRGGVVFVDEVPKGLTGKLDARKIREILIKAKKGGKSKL
#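 Purified 10nM P. pyralis luciferase with 10uM D-luciferin and 10uM ATP in 50mM Tris acetate pH 7.5, 10mM Mg acetate, 0.01% Tween-20, 0.05% BSA. qHTS titration; luminescence read by CCD imager.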
# Starred values were filed as active, the others as inactive; i = inactive; u = inconclusive; x = not tested or not shown; [ ] = dose if it differs, or a comment. Unless noted, calls follow the shape of the dose curve; as a rule, active = well fitted curve in the direction sought with a large enough effect; inconclusive = small, poorly fitted or top-dose-only effect, or another doubt; inactive = no such curve, though single readings can be large; an effect the other way counts as inactive or inconclusive. % is scaled to controls: 0 for no effect and ±100 for the full control effect; potency is read from the fitted curve at half-maximal effect.
SMILES,HEK cytotox,3T3 cytotox,hNpr1 antagonist,Luciferase inh
COc1ccc(CCNC(=O)CNC(=O)c2cccc(-c3ccsc3)c2)cc1,u,-9.3%,x,x
COCc1cccc(-c2n[nH]c3c2CC(=O)N(CC2CCOCC2)C3)c1,-25.8%[172 µM],u,6.2%[70.6 µM],i
COc1ccc(-c2cc(C(=O)N3CCN(c4ncccn4)CC3)c3cnn(C)c3n2)cc1,39.8µM*,u,x,x
O=C(Nc1ccc(Cl)cc1)N1CCC(C(=O)N2CCC(N3CCCC3=O)CC2)CC1,-0.1%,-16.2%,x,x
O=C(CCC1CCCN(C(CO)CO)C1)N1CCN(Cc2ccccc2)CC1 (stereo unspecified),-3.6%,1.9%,4.2%,i
CCCN1CCC[C@H]1c1nc(-c2ccc(NCCOC)nc2)no1,-14.5%[172 µM],-9.3%[138 µM],5.2%[70.6 µM],i
COCCn1c(=O)n([C@H]2CCCN(S(=O)(=O)c3cccc(OC)c3)C2)c2ncccc21,u,-26.0%,2.2%,i
COc1cccc(CN2CCc3c(cc(C(=O)Nc4cc(C)ccc4C)n3C)C2)c1,u,u,-21.7%,31.6µM*
Cc1noc(C)c1-c1cc2cc(C(C)C)oc2c(NCCN(C)C)n1,70.8µM*,44.7µM*,6.7%[70.6 µM],i
CC(C)C[C@@H]1N[C@H](C(=O)NC2CCC2)Cc2cn(Cc3ccncc3)c3cccc1c23,u,79.4µM*,u,i
O=C1Nc2ccccc2CC12CCCN2Cc1ccc(C(F)(F)F)cc1 (stereo unspecified),44.7µM*,u,x,x
O=S(=O)(c1ccc(F)cc1)N1CCc2nnc(C3CC3)n2CC1,-11.9%,-25.7%,x,x
Cc1ccccc1-c1cc(O)c2c(c1)CN(Cc1ccoc1)CCO2,u,u,-18.3%,i
O=C(C1CCCN1C(=O)Cc1ccc(F)cc1)N1CCC(N2Cc3cccn3C2=O)CC1 (stereo unspecified),u,-21.8%,x,x
COc1ccc(-c2nc(N3CCOC[C@H]3C)cc3c2CN(C(C)C)C3=O)cc1,112µM*,79.4µM*,2.8%[70.6 µM],i
COc1cccc(CN2C(=O)CCCCC2C(=O)N2CCc3ccccc3C2)c1 (stereo unspecified),u,-20.5%,-1.2%,i
Cc1ccc(NC(=O)Cn2c(=O)n(-c3ccccc3)c(=O)c3c2cc(C)n3C)cc1,39.8µM*,22.4µM*,3.3%,i
O=C(CCc1conc1-c1cccc(F)c1)NCc1ccc(F)cc1,u,u,-5.5%,44.7µM*
CN(C)C[C@@H]1CN(Cc2ccccn2)C[C@H]1NS(=O)(=O)c1cccc(F)c1,-2.7%,-8.4%,3.4%,i
COc1ccc(-n2nc3n(c2=O)CCN(Cc2ccsc2)C3)cc1,u,31.6µM*,x,x
O=C([C@@H]1C[C@H](Oc2ccccc2)CN1C(=O)C1CCCC1)N1CCCC1,1.5%,-10.2%,-0.1%,i
CCC(=O)N1CCc2c(C(=O)N3CCN(c4cccc(OC)c4)CC3)cccc21,u,-12.3%,-1.4%,i
CC(C)(C)C1CCc2[nH]nc(C(=O)N3CCc4nn(CC#N)c(=O)n4CC3)c2C1 (stereo unspecified),u,u,-7.3%,i
COc1ccc(C(=O)N2CCCC(n3cc(-c4nc(-c5ccccc5)no4)nn3)C2)cc1 (stereo unspecified),28.2µM*,u,u,u
COc1cccc(-c2ccc(C(=O)N3CCC(NC(=O)c4ccccc4)CC3)cc2)c1,44.7µM*,u,x,x
SMILES,HEK cytotox,3T3 cytotox,hNpr1 antagonist,Luciferase inh
COc1cccc(CCC(=O)N2CCC(Cc3nc(C4CCOCC4)no3)CC2)c1,-9.0%,-9.1%,-17.3%,i
COc1ccc(-c2cnc3[nH]cc(CC(=O)N4CCCC4)c3c2)cc1,70.8µM*,7.94µM*,u,22.4µM*
O=C(NCCc1ccc(Cl)cc1)c1nc(-c2cccc(C(F)(F)F)c2)c2ccccn12,u,-23.4%,-3.5%,i
COc1ccc2c(c1)C(C(=O)Nc1cc([S+](=O)([O-])N3CCOCC3)ccc1C)=CC(C)(C)CO2,u,-24.8%,x,x
Cn1ncc2c(C(=O)NCc3ccccc3Cl)cc(-c3cccc(C(F)(F)F)c3)nc21,2.0%,-17.1%,x,x
O=C(C1CCCN1C(=O)c1ccc(F)cc1)N1CCC(N2CCOCC2=O)CC1 (stereo unspecified),-12.1%,-7.9%,x,x
CC1(C(=O)NCc2cnccn2)CCc2cnc(NCc3ccccc3)nc21 (stereo unspecified),-3.7%[172 µM],50.1µM*,1.3%[70.6 µM],i
COc1cccc(NC(=O)c2ccc3c(c2)NC(C)(COc2ccc4[nH]ccc4c2)CO3)c1 (stereo unspecified),25.1µM*,12.6µM*,-22.1%,i
CCOC(=O)C(Cc1cccc(N2CCN(C(=O)c3c(Cl)cccc3Cl)CC2)c1F)OC (stereo unspecified),79.4µM*,u,x,x
COc1ccc(-c2cnc3[nH]cc(CC(=O)N4CCC(OC)CC4)c3c2)cc1,u,u,-13.1%[70.6 µM],22.4µM*
COc1cccc(C(=O)NCCC2CCN(C(=O)Nc3cccc(F)c3)CC2)c1,-23.1%,u,0.4%,i
Cn1cc(CN2C[C@@H]3C[C@H](C2)c2ccc(NC(=O)c4cccs4)c(=O)n2C3)c2ccccc21,u,i,-17.0%,i
O=C(Cc1ccc(F)cc1)NCCNC(=O)c1cccc(-c2ccsc2)c1,u,-21.9%,x,x
COc1cccc(-c2noc(NCc3cccc(Cl)c3)n2)c1OC,79.4µM*,u,-5.1%,i
COc1cccc(NC(=O)c2c(C)oc3ccn(Cc4ccc(F)cc4)c(=O)c23)c1,u,-19.2%,-3.4%,i
CCOc1ccccc1NC(=O)c1cc2c(N3CCSCC3)nc(C)cn2n1,35.5µM*,u,-4.1%,i
c1ccc2c(N3CCN(Cc4cc5n(n4)CCNC5)CC3)nsc2c1,39.8µM*,u,4.0%,i
CNC(=O)c1cccc(-c2cnc3[nH]cc(CC(=O)Nc4ccccc4Cl)c3c2)c1,89.1µM*,u,1.4%[70.6 µM],u
COCCn1ccc2c(C3=CCOCC3)nc(-c3ccc4c(c3)CNC4=O)cc21,u,u,-0.8%[70.6 µM],u
O=C(N[C@H]1[C@H](O)[C@H](O)C[C@@H]1c1ccc(C(F)(F)F)nc1)c1nc2ccccc2s1,-26.9%[172 µM],-21.8%[138 µM],-11.4%[70.6 µM],44.7µM*
CN(Cc1cn(C)c2ccccc12)C1CCc2nn(CC3CC3)c(=O)n2CC1 (stereo unspecified),31.6µM*,35.5µM*,-2.7%,i
CN1CCNc2nc(COc3ccc(Oc4ccccc4)cc3)n(Cc3ccccc3)c2C1=O,u,-21.2%,-2.4%,i
O=C(NC1CC1)C1CCCN1c1nccc(Nc2ccccc2F)n1 (stereo unspecified),-24.5%,-25.8%,x,x
Cc1nn(-c2ccc(C(F)(F)F)cc2)c(C)c1[C@@H]1C=C[C@@H](NC(=O)c2cccs2)C1,u,28.2µM*,-10.7%[70.6 µM],u

# Source: PubChem
